Source: PubChem (National Center for Advancing Translational Sciences (NCATS))
Hits are enriched below; roughly 6.1% of the tested compounds scored in any of these assays.
GBA activity = modulators of human glucocerebrosidase; 1.1% of 48,000 active; Potency, µM; P04062; purified enzyme, resorufin glucoside fluorescence (screen aimed at inhibitors), 20 min; in the data active = potency below about 15 µM; inconclusive = mostly about 16 µM to 33 µM;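 note: the screen sought inhibitors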
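Normal human glucocerebrosidase (0.2 nM final) was assayed with resorufin β-D-glucopyranoside (30 uM final) in 50mM citric acid/KH2PO4, 10mM sodium taurocholate, 0.01% tween-20, pH 5.9. Compounds were titrated; fluorescence (Ex 548, Em 600) read after 20 min at RT.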
Luciferase inh = inhibitors of firefly luciferase. P08659. purified firefly luciferase, luminescence, 8 min. Potency, µM (top dose mostly 57.1 µM), for inactives: at the top dose activity change, negative = inhibition, actives largely listed as inhibitors. 2.2% of 72,000 active; note: % is set by controls: 0 for no effect and ±100 for the full control effect; nearly all actives have a fitted effect of over 40% in size
Target sequence (P08659 whole entry, looked up): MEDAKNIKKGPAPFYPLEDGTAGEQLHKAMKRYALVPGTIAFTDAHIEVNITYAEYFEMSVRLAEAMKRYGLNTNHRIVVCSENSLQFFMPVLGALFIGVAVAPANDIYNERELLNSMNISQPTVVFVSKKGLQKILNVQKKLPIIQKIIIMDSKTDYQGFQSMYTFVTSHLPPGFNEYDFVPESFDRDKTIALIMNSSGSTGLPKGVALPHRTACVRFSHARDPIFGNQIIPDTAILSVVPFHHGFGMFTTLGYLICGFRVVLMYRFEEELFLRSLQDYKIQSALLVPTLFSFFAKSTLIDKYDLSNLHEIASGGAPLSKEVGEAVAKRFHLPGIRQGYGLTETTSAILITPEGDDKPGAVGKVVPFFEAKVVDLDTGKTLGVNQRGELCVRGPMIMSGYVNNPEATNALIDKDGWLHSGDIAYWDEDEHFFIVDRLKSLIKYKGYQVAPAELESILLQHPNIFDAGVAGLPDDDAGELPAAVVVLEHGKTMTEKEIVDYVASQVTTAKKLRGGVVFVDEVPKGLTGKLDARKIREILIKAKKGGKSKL
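Firefly luciferase (PKLight detection mix) with 10 uM ATP in pH 7.2 imidazole buffer (KCl, MgCl2, Tween 20, BSA). Compounds tested across a concentration series (qHTS). Luminescence read after 8 min at ambient temperature.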
TSHR agonist = agonists of human thyroid stimulating hormone receptor; P16473; Potency, µM (highest dose often 57.1 µM), inactives show at the highest dose activation, actives largely listed as activators; 0.48% of 73,000 active; AID 926; HEK293-CNG-TSHR cells (CNG channel as cAMP sensor), membrane potential dye, cAMP; active = well fitted activation curve with a large enough effect in the main read-out, with a control signal flat, not every such curve was filed as active; inconclusive = small, poorly fitted or top-dose-only effect, or a change in a side signal; inactive = no such curve, though single readings can be large or run the other way; % of control where 0% means no effect;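 note: the control signal comes from parental cells without the receptor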
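HEK 293 cells stably expressing TSHR and a modified CNG channel, with CNG-only parental cells as counterscreen, were preloaded 60 min at room temperature with membrane potential dye containing 100 uM RO 20-1724. Compound exposure was 30 min, and depolarization was read as fluorescence at 590 nm.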
ERK AVP block = blocks ERK signaling stimulated by vasopressin; AID 995; 0.99% of 72,000 active; Potency, µM (doses to about 57.5 µM), for the others: at the top dose activity, negative = inhibition, most hits filed as inhibitors; HEK293-V1b, vasopressin-stimulated pERK AlphaScreen; note: % is set by controls: 0 for no effect and ±100 for the full control effect; nearly all actives have a fitted effect of over 55% in size
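qHTS, compounds titrated on V1b-expressing HEK293 cells. Preincubation 30 min at 37C, vasopressin 25 nM for 5 min, lysis 10 min, bead incubation 5 hr at room temperature.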
HEK293 cAMP cs = raises cAMP in parental HEK293 cells, TSHR agonist counter-screen; 2.5% of 73,000 active; parental HEK293 CNG cAMP sensor, membrane potential fluorescence; Potency, µM (titrated, usually from 57.1 µM), inactives show top-dose activation, most hits filed as activators; note: % of control where 0% means no effect; nearly all actives have a fitted effect of over 55% in size
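Counterscreen for endogenous-receptor signalling: CNG-channel HEK 293 cells report cAMP rise by membrane depolarization. After 60 min dye equilibration with 100 uM RO 20-1724, compounds incubated 30 min before bottom-read fluorescence at 590 nm.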
Bst PK mod = modulators of Bacillus stearothermophilus pyruvate kinase; purified pyruvate kinase, luminescence ATP production; ribose 5-phosphate activator present at AC10; 1.2% of 51,000 active; Potency, µM; AID 361; in the data active = potency below about 11 µM; inconclusive = mostly about 12 µM to 25 µM;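 the screen sought inhibitors and activators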;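 note: scaled between full activation by ribose 5 phosphate and full inhibition by luteolin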
Starred values were filed as active, the others as inactive; i = inactive; ? = inconclusive; . = not tested or not shown; [ ] = dose if it differs, or a comment. Unless noted, calls come from the whole dose curve; as a rule, active = well fitted curve in the direction sought with a large enough effect; inconclusive = small, poorly fitted or top-dose-only effect, or another doubt; inactive = no such curve, though single readings can be large; an effect the other way counts as inactive or inconclusive. Potency is the fitted concentration of half-maximal effect.

SMILES	GBA activity	Luciferase inh	TSHR agonist	ERK AVP block	HEK293 cAMP cs	Bst PK mod
CN1C(=O)CSc2ccc(NC(=O)N3CCN(c4ccccn4)CC3)cc21	?	-4.0%	?	?	?	>57
FC(F)(F)c1ccccc1-c1nc(N2CCOCC2)c2ccccc2n1	.	1.2%[2.29 µM]	?	-4.9%	1µM*	.
Cc1nn2cc(-c3ccc(-c4ccccc4)cc3)nc2s1	>76.9	1µM*	-5.2%	9.9%	-6.8%	.
COc1ccc(-c2cc(C(=O)OCC(=O)N3CCCC3)c3ccccc3n2)cc1	>76.9	20µM*	4.7%	?	27.0%	10.1*
Cc1nc2cc(-c3ccccc3)ccc2o1	>76.9	15.8µM*	-3.8%	0.7%	0.1%	.
Cc1ccc(-c2nnc(SCc3ccccc3F)o2)cc1	>76.9	20µM*	?	139.8%	?	i
COC(=O)c1cccc(C23CC4(C2)[C@H](CN(C)[C@@H]4c2ccccc2)C3c2ccc(Cl)nc2)c1 (stereo not given in full)	.	.	.	-2.3%	.	.
CCN(CC(=O)O)CC(=O)O	.	0.2%[11.4 µM]	0.8%[11.4 µM]	-1.5%[11.5 µM]	20.3%[11.4 µM]	.
Cn1cccc1C(=O)OCc1cc(Cl)cc2c1OCOC2	12.2*	-1.9%	?	-27.9%	?	>57
O=C1c2ccccc2C(=O)N1CCCSc1nc2ccccc2o1	.	1.9%	?	?	3.98µM*	.
COc1cc(NC(=O)c2cc3c(C)nc4ccccc4c3o2)cc(OC)c1OC	.	-3.7%	-3.8%	?	-6.0%	.
O=C1CC(c2cccc(Cl)c2)Cc2nc(N3CCOCC3)ncc21 (stereo not given)	i	2.2%	?	?	5.01µM*	>57
COc1ccccc1-c1cc(=O)c2cc(O)ccc2o1	.	-6.9%[11.4 µM]	?	-15.9%	39.8µM*	.
CCCCCC(=O)Nc1ccc(N2CCN(CC)CC2)c(Cl)c1	0.696*	-2.6%	-2.5%	-8.2%	9.5%	>57
Cc1ccc(-n2ncc3c(=O)n(CC(=O)N4CCCc5ccccc54)cnc32)cc1C	>76.9	-1.6%	27.4%	25.1µM*	22.3%	.
Cn1c(=O)[nH]c(=O)c2c1nc(N1CCCC1)n2CCCSc1nc2ccccc2o1	>76.9	-1.6%	0.0%	-16.7%	-5.9%	>57
C=C1CCO[C@@]2([C@H](O)[C@@](C)(O)CO)NC(=O)[C@]1(O)NC2=O	.	0.2%[11.4 µM]	?	-19.7%[11.5 µM]	?	.
CO[C@@H]1/C=C\CC(=O)N2CCC[C@@H]2C(=O)OC[C@H](C)C(=O)OC[C@H]1C	.	-0.8%[11.4 µM]	-3.7%[11.4 µM]	-14.7%[11.5 µM]	-5.2%[11.4 µM]	.
N#CC(=C1CCCC1)c1nc(-c2ccccc2O)cs1	>76.9	12.6µM*	?	2.1%	?	7.68*
CCOC(=O)c1cc(-c2ccco2)nc2c1c(C)nn2-c1ccccc1	?	0.0%	3.16µM*	-20.9%	17.0%	>57
Cc1nc(N2CCOCC2)c2nc(-c3ccccc3)n(CCN(C)C)c2n1	.	.	4.9%	-14.2%	20.3%	.
O=C(NCC12CC3CC(CC(C3)C1)C2)c1nn2c(c1Cl)NC(c1ccco1)CC2C(F)(F)F (stereo not given)	14.2*	0.6%	-3.5%	9.5%	-7.2%	>57
Cn1c(=O)c(-c2cccs2)nc2cnc(N3CCOCC3)nc21	.	-2.4%[11.4 µM]	-3.5%	8.8%	4.5%	.
Cn1c(-c2ccc(N)cc2)nc2ccccc21	>76.9	?	1.1%	-22.4%	0.8%	.
Clc1ccc(Nc2nc(NCCN3CCOCC3)nc(N3CCOCC3)n2)cc1	.	-1.7%	0.7%[11.4 µM]	-11.4%	2.9%	.
SMILES	GBA activity	Luciferase inh	TSHR agonist	ERK AVP block	HEK293 cAMP cs	Bst PK mod
CCC(C)C1C(C#N)=C(N)Oc2n[nH]c(-c3ccccc3)c21 (stereo not given)	.	2.6%	?	.	25.1µM*	.
Cc1ccc(C)c(S(=O)(=O)Nc2ccccc2C(=O)Nc2cc(C)on2)c1	4.76*	1.0%	8.6%	7.2%	27.9%	>57
COc1ncc2nc(-c3ccccc3)c(=O)n(CCc3ccccc3)c2n1	.	0.2%[11.4 µM]	8.4%	-19.9%	26.3%	.
COc1cccc(-c2cncnc2NCc2ccc(OC)cc2OC)c1	.	-1.0%[2.29 µM]	?	6.2%	15.8µM*	.
O=C(Nc1ccc2nn(-c3ccccc3)nc2c1)c1cccs1	>15.4	-8.4%	24.5%	?	12.9%	>57
CCOC(=O)Cc1csc(NC(=O)c2c(-c3ccccc3)noc2C)n1	.	0.5%	-6.1%[11.4 µM]	-3.0%	-5.0%[11.4 µM]	.
CCCCn1c(CN2C(=O)c3ccccc3C2=O)nc2ccccc2c1=O	.	1.6%	20µM*	-20.2%	9.6%	.
CCN1C(=O)[C@H]2[C@H]3[C@H](O)[C@H](O)C/C(=N/O[C@@H](C)c4cc(-c5c(C)cc(C)cc5C)no4)[C@@H]3CC[C@@H]2C1=O	.	-0.5%[11.4 µM]	4.2%[11.4 µM]	1.8%[11.5 µM]	-0.7%[11.4 µM]	.
CC(=O)NC1=C(OS(=O)(=O)c2ccc(C)cc2)CN(C)C1=O	.	5.1%[11.4 µM]	3.2%[11.4 µM]	-14.0%[11.5 µM]	-0.9%[11.4 µM]	.
COc1ccc(OC(=O)CCCN2C(=O)c3ccccc3C2=O)cc1	>76.9	-4.1%	5.2%	-13.3%	4.6%	>57
CC12C=C(/C=C/c3ccccc3)C(C)(C1)C(c1ccccc1)CC2=O (stereo not given)	.	.	-3.5%[11.4 µM]	22.6%[11.5 µM]	7.4%[11.4 µM]	.
O=C1[C@@H]2C(c3ccccc3Cl)=NO[C@@H]2C(=O)N1Cc1ccccc1	>76.9	-1.2%	3.16µM*	12.2%	2.1%	>57
COc1ccc(-c2nc(C#N)c(NCCCN(C)C)o2)cc1OC	.	-9.1%	4.7%	-25.7%	7.0%	.
CC(=O)Nc1ccc(S(=O)(=O)N2CCN(C(=O)N3CCOCC3)CC2)cc1	>76.9	0.5%	13.7%	-3.0%	19.6%	3.16*
COC(=O)c1ccc(OC)c(CSc2nnc(COc3ccc(Cl)cc3)o2)c1	>76.9	-1.0%	?	13.5%	?	>57
CSCC[C@H](NC(=O)CCn1nnc2ccccc2c1=O)C(=O)O	>76.9	-0.8%	1.3%	-6.7%	3.5%	>57
COc1ccc(-c2nc(-c3ccccc3OC)no2)cc1OC	>76.9	15.8µM*	?	-10.5%	?	i
O=C(N1CCOCC1)N1CCN(c2nc(-c3ccccc3)cs2)CC1	>76.9	?	-1.2%	1.1%	8.1%	.
